Assay results as given in PubChem BioAssay (NCATS).
Records with an inconclusive call do not appear. Where a call stands in place of a potency, no number is given. Calls of active or inactive are those of the source. Unless noted, the call rests on the fitted dose curve; in most records, active means well fitted curve in the direction sought with a large enough effect; inconclusive means small, poorly fitted or top-dose-only effect, or another doubt; inactive means no such curve, though single readings can be large; an effect the other way counts as inactive or inconclusive. Peptide text beside a SMILES is read from it.

Legend:
[1] = target: Thyrotropin receptor (Homo sapiens) (UniProt P16473); test: qHTS Assay for Antagonists of the Thyroid Stimulating Hormone Receptor (AID 488980); conditions: TSHR-expressing cells, cAMP antagonist read-out; series mostly up to 57.5 µM
Outline: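 HEK293 cells transfected with human TSHR, suspended in HEPES-buffered HBSS with 70 uM RO 20-1724, were treated with compounds plus TSH at EC80 (4 nM final). cAMP was measured by competitive HTRF (cryptate anti-cAMP antibody, cAMP-d2 acceptor).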

[2] = target: D(1A) dopamine receptor (Homo sapiens) (UniProt P21728); test: HTS Assay for Allosteric Agonists of the Human D1 Dopamine Receptor: Primary Screen for Agonists (AID 488981); conditions: Inducible HEK293 T-REx D1 cells, calcium-flux fluorescence, 180 s kinetic; series mostly up to 41.8 µM
Outline: (§1)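 Calcium flux in an inducible, force-coupled HEK293 Trex D1 line (overnight at 30 C): agonist mode is the 180 s kinetic read after compound; potentiator mode is the following 180 s read after dopamine at EC20.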

[3] = target: D(1A) dopamine receptor (Homo sapiens) (UniProt P21728); test: HTS Assay for Allosteric Agonists of the Human D1 Dopamine Receptor: Primary Screen for Potentiators (AID 488982); conditions: HEK293 T-REx D1 inducible cells, calcium flux, kinetic fluorescence; series mostly up to 8.37 µM
Outline: as §1

[4] = target: D(1A) dopamine receptor (Homo sapiens) (UniProt P21728); test: HTS Assay for Allosteric Agonists of the Human D1 Dopamine Receptor: Primary Screen for Antagonists (AID 488983); conditions: D1 receptor cell assay, antagonist mode, qHTS titration; series mostly up to 41.8 µM;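 further: calcium flux response to an EC80 dopamine challenge measured with no-wash dye; nearly all actives have a fitted effect of over 65% in size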
Source text: Dopamine receptors (DARs) are involved in the etiology and/or therapy of a number of neuropsychiatric and endocrine disorders. For instance, all receptor-based antiparkinsonian drugs work via stimulating the […] DAR subtype whereas all FDA-approved antipsychotic agents are antagonists of this receptor. […] There are three different types of allosteric modulators that we are seeking, two of which will stimulate or augment receptor signaling, allosteric agonists and potentiators, while the third, allosteric antagonists, will attenuate receptor signaling. The present primary screening assay measures compound agonism by tracking calcium flux in a […], inducible Hek293 Trex D1 cell line.
Freshly passaged cells are plated in 1536 well black, clear bottom plates at a density of 4000 cells/well in 3 ul of complete media containing 1x tetracycline inducer. After an overnight incubation at […] in 5% CO2, cells are loaded with 2 ul of the no wash Calcium Assay Kit (ABD Bioquest) and incubated at room temperature for 30 to 90 minutes. […] The plate is measured for kinetically at 1 cycle/sec for 180 seconds and is considered to be the agonist portion of the assay (eg, compounds which activate a positive calcium response during this portion are flagged as potential agonists). Following the 180 second read, 1 ul of an EC80 of dopamine is delivered by an onboard pipette head. […]

[5] = Validation screen for small molecules that induce genotoxicity in human embryonic kidney (HEK293T) cells expressing luciferase-tagged ELG1 (AID 493106); conditions: luminescence; series mostly up to 46.1 µM
Outline: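 HEK293T cells expressing luciferase-tagged ELG1 were exposed to compound or DMSO vehicle for 16 hr at 37 °C, 5% CO2. Genotoxic stress raises ELG1 levels, so increased luciferase signal after ONE-Glo addition and 30 min at room temperature marks hits.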

[6] = target: ATPase family AAA domain-containing protein 5 (Homo sapiens) (UniProt Q96QE3); test: Validation screen for small molecules that inhibit ELG1-dependent DNA repair in human embryonic kidney (HEK293T) cells expressing luciferase-tagged ELG1 (AID 493107); conditions: HEK293T ELG1-luciferase level, luminescence, 5-fluorouridine co-treatment, 16 h; series mostly up to 46.1 µM;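 further: cells co-treated with the DNA-damaging agent 5-fluorouridine alongside compound; inhibitors lower the ELG1-luciferase luminescence signal; nearly all actives have a fitted effect of over 70% in size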
Outline: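 HEK293T cells expressing luciferase-tagged ELG1 were co-treated with 5-fluorouridine and compound or DMSO for 16 hr at 37 °C, 5% CO2. Luciferase activity was then read with ONE-Glo after 30 min at room temperature; suppressed signal indicates blocked ELG1 function.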

[7] = Nrf2 qHTS screen for inhibitors: Validation (AID 493153; active means well fitted inhibition curve with a large enough effect in the main read-out, with a control signal flat, not every such curve was filed as active); conditions: A549 ARE-Fluc reporter, 18-24 h; viability change: measured here: cytotoxicity max response; luciferase luminescence, at 46.1 µM (top of the series)
Outline: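 A549 cells carrying an ARE-driven firefly luciferase reporter, in 5% FBS OPTI-MEM, were treated with compounds in concentration-response for 18-24 h at 37°C. Viability was read by CellTiter-Fluor fluorescence, then Nrf2 activity by luciferase luminescence.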

[8] = qHTS for Inhibitors of Cell Surface uPA Generation: Validation Assay (AID 493164); conditions: mouse cells, plasminogen activation; series mostly up to 38.3 µM;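 further: RAW 264.7 macrophage cells exposed to compound for 18 h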
Outline: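 RAW 264.7, 4000 cells/well, o/n plating; cpd 7-pt 1:5 dilution 2.45 nM–38.3 uM final; 18 h, 37 C/5% CO2; ATP-Lite, 5 s luminescence exposure.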

[9] = target: Tyrosyl-DNA phosphodiesterase 1 (Homo sapiens) (UniProt Q9NUW8); test: Confirmation Assay for Inhibitors of Tyrosyl-DNA Phosphodiesterase (TDP1) (AID 489007); conditions: recombinant human TDP1 enzymatic activity, dose-response; further: potency means the concentration at half of the fitted maximal effect; nearly all actives have a fitted effect of over 40% in size
Outline: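 Recombinant E. coli-expressed Tdp1 (1 nM final) was preincubated with compounds 15 min at room temperature, then reacted 5 min with 15 nM 5'-biotin/3'-phosphotyrosine-FITC DNA substrate; cleavage read as loss of AlphaScreen signal (10 ug/ml beads, 10 min).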

D(1A) dopamine receptor (Homo sapiens), sequence (P21728 whole entry, looked up): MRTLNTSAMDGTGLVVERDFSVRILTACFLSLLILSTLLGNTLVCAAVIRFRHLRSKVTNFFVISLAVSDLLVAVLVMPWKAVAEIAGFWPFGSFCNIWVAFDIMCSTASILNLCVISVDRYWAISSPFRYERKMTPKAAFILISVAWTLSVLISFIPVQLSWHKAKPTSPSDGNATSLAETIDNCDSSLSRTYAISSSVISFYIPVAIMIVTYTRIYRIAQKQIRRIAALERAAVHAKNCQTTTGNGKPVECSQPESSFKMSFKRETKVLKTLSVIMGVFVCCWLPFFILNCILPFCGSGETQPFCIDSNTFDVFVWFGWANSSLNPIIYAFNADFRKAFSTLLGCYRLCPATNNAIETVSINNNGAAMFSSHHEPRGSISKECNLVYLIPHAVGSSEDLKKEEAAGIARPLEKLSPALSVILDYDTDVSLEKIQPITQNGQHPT
Tyrosyl-DNA phosphodiesterase 1 (Homo sapiens), sequence (Q9NUW8 whole entry, looked up): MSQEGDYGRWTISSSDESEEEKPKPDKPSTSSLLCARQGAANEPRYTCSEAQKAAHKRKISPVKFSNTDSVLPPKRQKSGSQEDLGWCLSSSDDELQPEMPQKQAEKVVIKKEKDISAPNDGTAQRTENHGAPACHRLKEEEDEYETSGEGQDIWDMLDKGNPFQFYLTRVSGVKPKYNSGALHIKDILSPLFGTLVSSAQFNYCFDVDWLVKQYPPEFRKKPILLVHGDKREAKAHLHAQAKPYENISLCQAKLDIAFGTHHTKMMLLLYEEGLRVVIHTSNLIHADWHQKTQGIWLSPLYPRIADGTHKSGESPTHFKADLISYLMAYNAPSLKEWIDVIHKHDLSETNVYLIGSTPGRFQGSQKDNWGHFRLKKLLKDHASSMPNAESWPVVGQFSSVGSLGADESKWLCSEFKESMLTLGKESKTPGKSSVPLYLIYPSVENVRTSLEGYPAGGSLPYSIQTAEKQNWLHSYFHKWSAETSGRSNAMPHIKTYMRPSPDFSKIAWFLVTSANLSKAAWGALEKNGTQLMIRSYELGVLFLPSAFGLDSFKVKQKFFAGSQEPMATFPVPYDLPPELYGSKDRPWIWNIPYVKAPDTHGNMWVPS
Thyrotropin receptor (Homo sapiens), sequence (P16473 whole entry, looked up): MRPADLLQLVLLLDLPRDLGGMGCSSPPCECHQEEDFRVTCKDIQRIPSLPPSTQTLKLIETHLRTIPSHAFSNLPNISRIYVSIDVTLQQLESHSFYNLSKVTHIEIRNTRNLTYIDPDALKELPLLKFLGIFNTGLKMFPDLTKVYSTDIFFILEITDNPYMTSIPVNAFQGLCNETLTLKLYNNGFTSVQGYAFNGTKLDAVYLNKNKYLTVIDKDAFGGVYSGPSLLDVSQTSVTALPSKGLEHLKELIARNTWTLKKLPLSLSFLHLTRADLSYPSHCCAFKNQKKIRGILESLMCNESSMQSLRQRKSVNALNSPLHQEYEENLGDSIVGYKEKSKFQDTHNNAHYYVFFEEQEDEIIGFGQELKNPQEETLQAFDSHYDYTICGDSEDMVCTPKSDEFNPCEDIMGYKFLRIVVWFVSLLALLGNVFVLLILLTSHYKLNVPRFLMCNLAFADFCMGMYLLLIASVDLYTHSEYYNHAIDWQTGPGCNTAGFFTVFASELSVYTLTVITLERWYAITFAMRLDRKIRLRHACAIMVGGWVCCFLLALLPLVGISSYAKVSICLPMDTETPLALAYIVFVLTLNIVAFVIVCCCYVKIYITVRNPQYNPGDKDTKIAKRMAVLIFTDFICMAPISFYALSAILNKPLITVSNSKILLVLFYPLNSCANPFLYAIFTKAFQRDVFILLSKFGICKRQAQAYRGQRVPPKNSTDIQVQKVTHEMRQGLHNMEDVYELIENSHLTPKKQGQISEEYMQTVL
ATPase family AAA domain-containing protein 5 (Homo sapiens), sequence (Q96QE3 whole entry, looked up, the tested form may be a part): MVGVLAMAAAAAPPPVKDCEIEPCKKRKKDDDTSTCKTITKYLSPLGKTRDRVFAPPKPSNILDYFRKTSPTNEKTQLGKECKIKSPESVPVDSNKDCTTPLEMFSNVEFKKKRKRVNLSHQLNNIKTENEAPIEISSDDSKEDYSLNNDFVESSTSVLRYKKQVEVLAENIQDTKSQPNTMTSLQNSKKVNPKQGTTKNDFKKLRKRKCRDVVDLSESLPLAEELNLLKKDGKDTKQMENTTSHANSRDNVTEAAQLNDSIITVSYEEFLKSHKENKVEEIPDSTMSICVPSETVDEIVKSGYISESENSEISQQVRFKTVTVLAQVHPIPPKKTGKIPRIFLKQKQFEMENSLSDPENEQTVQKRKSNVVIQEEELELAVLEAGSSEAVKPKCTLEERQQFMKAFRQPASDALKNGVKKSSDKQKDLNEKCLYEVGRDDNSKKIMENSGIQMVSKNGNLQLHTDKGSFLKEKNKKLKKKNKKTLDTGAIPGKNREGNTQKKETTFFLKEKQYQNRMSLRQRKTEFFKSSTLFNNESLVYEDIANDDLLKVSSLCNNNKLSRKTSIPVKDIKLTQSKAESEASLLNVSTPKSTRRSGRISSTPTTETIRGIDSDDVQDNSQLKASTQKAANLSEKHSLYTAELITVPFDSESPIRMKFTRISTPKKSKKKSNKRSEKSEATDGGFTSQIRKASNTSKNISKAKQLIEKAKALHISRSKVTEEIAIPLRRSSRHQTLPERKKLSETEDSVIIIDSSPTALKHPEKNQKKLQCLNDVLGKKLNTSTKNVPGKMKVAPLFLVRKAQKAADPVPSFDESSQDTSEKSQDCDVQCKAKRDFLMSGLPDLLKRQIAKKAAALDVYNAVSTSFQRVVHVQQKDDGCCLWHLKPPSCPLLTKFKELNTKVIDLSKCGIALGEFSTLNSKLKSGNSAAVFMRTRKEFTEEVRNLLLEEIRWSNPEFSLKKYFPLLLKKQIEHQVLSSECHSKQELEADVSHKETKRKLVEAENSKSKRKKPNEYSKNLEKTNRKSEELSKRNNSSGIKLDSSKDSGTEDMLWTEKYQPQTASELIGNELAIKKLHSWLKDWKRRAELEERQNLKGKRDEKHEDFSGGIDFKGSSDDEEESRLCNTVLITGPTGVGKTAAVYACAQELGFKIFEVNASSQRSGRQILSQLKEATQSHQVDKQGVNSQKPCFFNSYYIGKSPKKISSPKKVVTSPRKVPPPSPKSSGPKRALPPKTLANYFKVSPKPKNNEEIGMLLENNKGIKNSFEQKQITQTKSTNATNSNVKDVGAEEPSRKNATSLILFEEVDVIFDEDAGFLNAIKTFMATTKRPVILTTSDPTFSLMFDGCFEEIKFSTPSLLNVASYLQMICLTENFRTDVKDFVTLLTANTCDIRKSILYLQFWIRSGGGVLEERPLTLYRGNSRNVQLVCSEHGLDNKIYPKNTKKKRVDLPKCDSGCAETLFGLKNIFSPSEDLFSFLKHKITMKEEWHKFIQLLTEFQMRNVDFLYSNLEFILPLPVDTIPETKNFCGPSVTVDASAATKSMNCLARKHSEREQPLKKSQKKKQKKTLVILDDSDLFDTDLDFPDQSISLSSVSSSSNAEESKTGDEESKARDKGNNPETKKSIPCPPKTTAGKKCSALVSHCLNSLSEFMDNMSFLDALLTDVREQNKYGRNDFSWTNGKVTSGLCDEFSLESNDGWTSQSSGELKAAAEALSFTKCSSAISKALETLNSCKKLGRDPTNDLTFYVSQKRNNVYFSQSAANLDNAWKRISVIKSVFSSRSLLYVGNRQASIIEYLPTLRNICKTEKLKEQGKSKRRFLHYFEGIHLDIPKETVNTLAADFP

Structure (SMILES): CN1Cc2c(N)cccc2C(c2ccccc2)C1 (configuration not stated)
- outcome [1]: inactive
- outcome [2]: inactive
- outcome [3]: inactive
- outcome [4]: inactive
- outcome [5]: inactive
- outcome [6]: inactive
- outcome [7]: inactive
- viability change [7]: 7.68%
- outcome [8]: inactive

Structure (SMILES): CC[N+](C)(C)Cc1ccccc1Br
- outcome [1]: inactive

Structure (SMILES): CC(=O)N[C@@H](CC(=O)O)C(=O)N[C@@H](CCC(=O)O)C(=O)O (Ac-Asp-Glu-OH)
- Potency [9]: 25.1 µM (active)

Structure (SMILES): O=C(O)c1cc(O)c2c(c1)[O][Bi][O]2
- Potency [9]: 15.8 µM (active)
